Test results reported in PubChem BioAssay AID1532 (PCMD, 2009).
The campaign covered roughly 110,000 compounds. About 420 (0.38%) were called active. No stated cut-off is given here; in the data, active means inhibition above about 30% (passing the limit was not always enough); inconclusive means no clear call, values can overlap the other calls. For the sample, actives were picked, then their nearest neighbours and some compounds at random.

Test system: RmlC (dTDP-4-dehydrorhamnose 3,5-epimerase) and RmlD (dTDP-4-dehydrorhamnose reductase), coupled enzyme assay
Test: RmlC and RmlD coupled enzyme inhibitors, primary screen, biochemical, 384-well, compound mixtures, retest (AID 1532)
Conditions: 384-well mixture HTS, at 5.5 µM, stronger effect = higher value
[1] = measured here: mean retest inhibition

Row | Structure (SMILES) | inhibition | inhibition [1]
1 | CC(C)(C)OC(=O)NCCCC1=CC2=CC(=O)C(C)(OC(=O)c3ccco3)C(=O)C2=CO1 (stereo unspecified) | -13.3% (inactive) | –
2 | O=C1NC[C@@H](Cc2ccc(O)cc2)N(CCc2cccc(F)c2)C1=O | 6.42% (inactive) | –
3 | CCO[C@H]1OC(C(=O)O)=C[C@@H](C2CCCCC2)[C@@H]1CCCO | -6.81% (inactive) | –
4 | CCCC[C@@H]1CN=C(N)N1CCc1cccc(F)c1 | 4.76% (inactive) | –
5 | Cc1ccc(NC(=O)N2CCSc3ccccc32)cc1 | -8.05% (inactive) | –
6 | COc1ccc(-c2cc3ccc(OCc4nn[nH]n4)cc3oc2=O)cc1 | 94.2% (inactive) | 82.7%
7 | CCOC(=O)/C=C/c1ccc(C(F)(F)F)cc1S(=O)(=O)NC(C)(C)C | 32.4% (inactive) | -3.06%
8 | NC(=O)c1sc2nc3c(c(-c4ccccc4)c2c1N)CCC3 | -14.4% (inactive) | –
9 | O=C(NCc1ccccc1)c1onc(CSc2ccncc2)c1C(=O)NCc1ccccc1 | 2.05% (inactive) | –
10 | CNC(=O)c1[nH]cnc1C(=O)N[C@@H](CC(C)C)C(=O)OC(C)(C)C | -13.2% (inactive) | –
11 | COC(C/C=C/C(=O)[C@@H](C)OCc1ccccc1)OC | 9.13% (inactive) | –
12 | CCC1(CC)C(=O)C2=C3C1[C@H](C(=O)OC)C=C(C(=O)OC)C[C@H]3[C@H]1C(=O)N(Cc3ccccc3)C(=O)[C@H]1[C@H]2C (stereo partly specified) | -0.95% (inactive) | –
13 | CCO[C@@H]1OC(C(N)=O)=C[C@H](c2ccc(Br)cc2)[C@H]1CCCO | 3.81% (inactive) | –
14 | CCOC(=O)c1ccc(NC(=O)c2c(N)n(C)c(=O)[nH]c2=O)cc1 | 8.64% (inactive) | –
15 | CCOC(=O)c1c(NC(=O)C(C)Sc2c[nH]c3ccccc23)sc2c1CCC2 (stereo unspecified) | -9.18% (inactive) | –
16 | CN(C(=O)c1ccccn1)c1nnc(-c2ccccn2)s1 | 73.7% (active) | 110%
17 | CC(=O)n1cc([C@@H]2C=C(C(=O)N3CCN(Cc4ccc5c(c4)OCO5)CC3)O[C@H](OCc3ccc(CO)cc3)C2)c2ccccc21 | 5.68% (inactive) | –
18 | CCCn1c(=NC(C)=O)c(C(=O)OCC)cc2c(=O)n3ccccc3nc21 | 48.4% (active) | 60.1%

Row | Structure (SMILES) | inhibition | inhibition [1]
19 | CC(NC(=O)Nc1ccccc1)C(c1cccs1)N1CCN(c2ccccc2)CC1 (stereo unspecified) | 10.1% (inactive) | –
20 | C#CCOCCOCCOCCNc1nc(N2CCN(C(=O)[C@H](CCC(=O)O)n3cc(C(N)CO)nn3)CC2)nc(N2CCN(C(=O)[C@H](CCCCN)n3cc(C(N)[C@H](C)CC)nn3)CC2)n1 (stereo partly specified) | 2.59% (inactive) | –
21 | CN(C(=O)C1CCOC1)c1nnc(-c2cccnc2)s1 (stereo unspecified) | -5.38% (inactive) | –
22 | CCC(=O)Nc1cccc(C2=NOC3(C2)C[C@@H](C(N)=O)N(C(=O)c2cc([N+](=O)[O-])cc([N+](=O)[O-])c2C)C3)c1 (stereo partly specified) | 4.35% (inactive) | –
23 | O=c1c(-c2ccccc2)coc2cc(O)ccc12 | 44.3% (inactive) | 18%
24 | CC(C)=CCC/C(C)=C/C(=O)O | 2.81% (inactive) | –
25 | CCOC(=O)C[C@H]1c2ccc(C(F)(F)F)cc2S(=O)(=O)N1c1ccccc1 | -16.1% (inactive) | –
26 | COc1ccc(C#Cc2c(-c3ccc(OC)cc3)oc3ccc(-c4ccc5c(c4)OCO5)cc23)cc1 | – | 110%
27 | O=c1[nH]snc1-c1c(Cl)cccc1Cl | -15.8% (inactive) | –
28 | CN1CCCc2cc(C#N)c(=O)[nH]c21 | 48.2% (active) | 113%
29 | O=C1N[C@@H](Cc2ccccc2)C(=O)N2[C@@H]3N(S(=O)(=O)c4ccc(F)cc4)c4ccccc4[C@]3(Br)C[C@@H]12 | -18.2% (inactive) | –
30 | CCN1C(=O)N[C@@H](c2ccccc2)[C@H](C(C)=O)[C@H]1C | -8.96% (inactive) | –
31 | C[C@@H](C(=O)N1CCNCC1)n1cc(CCC(=O)O)nn1 | -10.6% (inactive) | –
32 | CC1(C)CC[C@]2(C(=O)O)CC[C@]3(C)C(=CCC4[C@@]5(C)CC[C@H](O)C(C)(C)C5[C@H](O)C[C@]43C)[C@@H]2C1 (stereo partly specified) | -10.3% (inactive) | –
33 | CC1(OC(=O)CCc2ccccc2)C(=O)C=C2C=C(c3ccc(C#N)cc3)N(CCc3ccccn3)C=C2C1=O (stereo unspecified) | 3.85% (inactive) | –
34 | COC(C[C@@H]1O[C@@H]1C(=O)[C@H](C)OCc1ccccc1)OC | -11.7% (inactive) | –
35 | CC(=O)N[C@H]1[C@H]([C@H](O)[C@H](O)CO)OC(C(=O)O)=C[C@@H]1O | 1.59% (inactive) | –
